As usually defined, the inhibition is the relative decrease from the control value, in per cent.

From PubChem BioAssay come the findings set out here.

Calls of active or inactive are those of the source.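 Rule for the calls, unless noted: active = inhibition above 20% together with a positive visual image hit; inconclusive = visual image hit but inhibition not above 20%; inactive = no visual image hit.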

A short description of experiment [1]: inhibitors of TNFa-induced NFkB p65 translocation, primary screen, imaging, HUVEC, MLSMR starter and 10KST1 sets (AID 438).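 For inhibition: signal is the nuclear over cytoplasmic p65 intensity ratio per well.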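 Note: compound added about 3h40 before a 20 min TNFalpha stimulation.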 To be noted: HUVEC TNFa-induced p65 nuclear translocation; cell count: measured here: nuclei count (cytotoxicity indicator), at 2.08 µM; inhibition: at 2 µM, stronger effect = higher value, 0% TNFa-plus-vehicle, 100% no-TNFa wells.
A short description of experiment [2]: inhibitors of mutant huntingtin aggregation, primary screen, imaging, exon1htt(103Q)mCFP cells, high-content imaging (AID 483;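 active = visual image review flags a hit and inhibition of aggregation exceeds 20%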;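 note: compound exposure lasted 3 days before fixation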;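 for nuclei count: percent of the per-plate median nuclei count of sample wells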). The settings on record: exon1htt(103Q)mCFP cell line, aggregate imaging, at 2 µM; inhibition of aggregation: stronger effect = higher value; nuclei count: measured here: cell count, toxicity.
The nature of experiment [3]: inhibitors of E-selectin induction by TNFa, primary screen, imaging, HUVEC, immunofluorescence, MLSMR starter and 10KST1 sets (AID 487;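 active = visually confirmed hit in the image check and inhibition above 20%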;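 for inhibition: signal is fraction of cell area covered by stained E-selectin grains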;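 for nuclei count: 100% = median nuclei count of all wells on the same plate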). To be noted: HUVEC TNFalpha-induced E-selectin immunofluorescence imaging, at 2 µM; inhibition: stronger effect = higher value; nuclei count: measured here: cell number, toxicity.
The target in experiment [4] is Voltage-gated potassium channel subunit beta-2 (Rattus norvegicus) (UniProt P62483). In words: KvBeta enzyme negative modulators, primary screen, biochemical, NADPH fluorescence (AID 622;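 active = fluorescence slope higher than the sample average by over 3 SD, cut at about -0.22 in these data, passing the limit was not always enough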;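 note: slope of raw intensity against log time taken from 70 to 1610 s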). To be noted: recombinant KvBeta, 4-cyanobenzaldehyde reduction, at 10 µM, stronger effect = higher value.
Voltage-gated potassium channel subunit beta-2 (Rattus norvegicus), sequence (P62483 whole entry, looked up): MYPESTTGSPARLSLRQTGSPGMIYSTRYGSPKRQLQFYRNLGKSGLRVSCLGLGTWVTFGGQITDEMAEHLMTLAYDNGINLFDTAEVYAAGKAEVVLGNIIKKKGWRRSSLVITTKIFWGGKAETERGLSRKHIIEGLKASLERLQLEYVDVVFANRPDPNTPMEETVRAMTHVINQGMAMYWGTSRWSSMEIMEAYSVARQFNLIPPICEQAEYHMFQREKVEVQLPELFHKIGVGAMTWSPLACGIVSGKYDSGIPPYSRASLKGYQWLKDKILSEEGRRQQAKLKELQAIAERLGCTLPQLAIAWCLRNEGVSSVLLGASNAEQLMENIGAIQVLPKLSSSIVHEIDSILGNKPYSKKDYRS
Experiment [5] has the same target. In words: KvBeta positive modulators, primary screen, biochemical, NADPH fluorescence (AID 623;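 active = NADPH fluorescence slope more negative than the mean of all samples by about 3 SD, 99.7% confidence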;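 note: fluorescence intensity change per second fitted from 20 to 320 s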). The settings on record: Recombinant KvBeta, NADPH fluorescence decrease slope, 10 min; at 10 µM; stronger effect = lower value.
The target in experiment [6] is Alpha-2C adrenergic receptor (Homo sapiens) (UniProt P18825). In words: modulators of alpha2C/GIRK thallium flux, primary screen, cell-based, HEK293 alpha2C/GIRK1/2 (AID 624;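 active = fluorescence slope after compound addition differing from the mean of all screened samples at 99.7% confidence, in either direction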;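 note: slope of fluorescence ratio to pre-addition baseline per second over 15 to 24 s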). The settings on record: thallium flux BTC fluorescence, at 10 µM, actives lie on both sides.
Alpha-2C adrenergic receptor (Homo sapiens), sequence (P18825 whole entry, looked up): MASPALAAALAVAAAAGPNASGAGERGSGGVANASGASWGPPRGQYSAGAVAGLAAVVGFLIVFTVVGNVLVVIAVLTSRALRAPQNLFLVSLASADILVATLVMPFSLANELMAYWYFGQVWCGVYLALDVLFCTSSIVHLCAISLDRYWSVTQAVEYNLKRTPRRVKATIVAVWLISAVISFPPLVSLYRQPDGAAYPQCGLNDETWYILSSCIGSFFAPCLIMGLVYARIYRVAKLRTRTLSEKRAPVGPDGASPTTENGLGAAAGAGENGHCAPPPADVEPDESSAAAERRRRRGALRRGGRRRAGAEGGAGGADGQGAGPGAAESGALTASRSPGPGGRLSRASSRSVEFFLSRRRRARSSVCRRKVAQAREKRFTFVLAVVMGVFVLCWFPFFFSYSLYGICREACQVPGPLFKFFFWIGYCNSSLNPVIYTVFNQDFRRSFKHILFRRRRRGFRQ
Experiment [7] in a line: inhibitors of Sendai virus-induced IRF3 signaling, primary screen, TLR/RLR signaling modifier project, cell-based, Sendai virus stimulus, luciferase, 10K MLSCN set (AID 602276;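 active = inhibition at or above 50% at 10 µM; inactive = inhibition below 50%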;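 note: firefly luciferase from ISG56 promoter only with Renilla not read in this screen; 0% = Sendai virus plus DMSO and 100% = medium plus DMSO without virus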). To be noted: HEK293 RL24 IRF3 luciferase reporter, at 10 µM, stronger effect = higher value. (In general: A reporter such as luciferase makes a cellular process visible.)
Experiment [8] can be described thus: inhibitors of poly I:C-induced TLR3 signaling, primary screen, cell-based, poly I:C stimulus, luciferase, 10K MLSCN set (AID 602277;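 active = inhibition of the reporter signal at or above 50%; inactive = inhibition below 50%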). The settings on record: HEK293-TLR3 RL24 IRF3 luciferase reporter, at 10 µM, stronger effect = higher value.

Turning to `CC(=O)N1c2c(cc(Br)cc2S(=O)(=O)NCC2COc3ccccc3O2)CC1C` (centres undefined), the cell count in experiment [1] turned out to be 651. In addition, the inhibition was -0.5% (inactive) in experiment [1], -47.6% (inactive) in experiment [3], 13.1% (inactive) in experiment [7] and 10.4% (inactive) in experiment [8]. Further, the inhibition of aggregation in experiment [2] is 19.1% (inactive). In addition, the values for the nuclei count in experiment [2] and in experiment [3] were 104% and 116%, respectively. Moreover, the fluorescence slope in experiment [4] is -0.53 (inactive). For the same compound, the NADPH fluorescence slope in experiment [5] is -7.4e-05 (inactive). The slope in experiment [6] is 0.00624 (inactive).

As to `CC(=O)c1ccc(NC(=O)CSc2nnc(-c3ccoc3C)n2Cc2ccccc2)cc1`, the cell count in experiment [1] stood at 366. In addition, the inhibition in experiment [1] is -4.2% (inactive); in experiment [3], -35.8% (inactive); in experiment [7], -9.45% (inactive); in experiment [8] it was -12% (inactive). The inhibition of aggregation in experiment [2] is 5.2% (inactive). The values for the nuclei count in experiment [2] and in experiment [3] were 98.2% and 99.5%, respectively. In experiment [4], the fluorescence slope is -0.432 (inactive). The NADPH fluorescence slope in experiment [5] was -2e-09 (inactive). The slope in experiment [6] was 0.00468 (inactive).

On to `CS(=O)(=O)NCc1ccc(C(=O)NCc2ccccc2)cc1`, for which the cell count in experiment [1] amounted to 640. Also, the inhibition was 3.3% (inactive) in experiment [1], -19.7% (inactive) in experiment [3], -0.454% (inactive) in experiment [7] and 5.61% (inactive) in experiment [8]. In experiment [2], the inhibition of aggregation is 0% (inactive). Besides, the nuclei count in experiment [2] was determined as 104%; in experiment [3], 109%. Moreover, the fluorescence slope in experiment [4] is -0.415 (inactive). Further, the NADPH fluorescence slope in experiment [5] is -3.9e-05 (inactive). Also, in experiment [6], the slope was 0.003 (inactive).

Take `CC(=O)NC(C)C(=O)OCC(=O)Nc1ccc(Br)cc1` (centres undefined): the cell count in experiment [1] is 436. Moreover, the inhibition in experiment [1] was 6.9% (inactive); in experiment [3] it was -23.8% (inactive); in experiment [7], 20% (inactive); in experiment [8], 13.9% (inactive). Moreover, the inhibition of aggregation in experiment [2] is 5.5% (inactive). Besides, the nuclei count in experiment [2] was found to be 112%; in experiment [3] it was 116%. Moreover, in experiment [4], the fluorescence slope is -0.246 (inactive). Besides, in experiment [5], the NADPH fluorescence slope is -5.1e-06 (inactive). Further, the slope in experiment [6] was 0.00449 (inactive).

As to `Cc1c(C)c2ccc(OC3CCCCC3=O)cc2oc1=O` (centres undefined), the cell count in experiment [1] was 573. Also, the inhibition in experiment [1] is -9.2% (inactive); in experiment [3] it was 38.5% (inactive); in experiment [7], -2.48% (inactive); in experiment [8], -14.3% (inactive). In addition, the inhibition of aggregation in experiment [2] was -0.8% (inactive). Besides, the nuclei count in experiment [2] is 120%; in experiment [3], 134%. Also, in experiment [4], the fluorescence slope is -0.175 (inactive). Moreover, the NADPH fluorescence slope in experiment [5] is -2e-05 (inactive). Also, the slope in experiment [6] is 0.0054 (inactive).

Consider `Clc1cccc(Cl)c1COc1ccncc1`, for which the cell count in experiment [1] was found to be 353. The inhibition in experiment [1] was 4.4% (inactive); in experiment [3], 7.5% (inactive); in experiment [7] it was -16.2% (inactive); in experiment [8], -12% (inactive). For the same compound, in experiment [2], the inhibition of aggregation was 11.7% (inactive). The nuclei count in experiment [2] was 89.4%; in experiment [3], 104%. In addition, the fluorescence slope in experiment [4] is -0.516 (inactive). The NADPH fluorescence slope in experiment [5] was 7.2e-05 (inactive). Further, the slope in experiment [6] is 0.00644 (inactive).

Turning to `CC(C)(C)C1=Nn2c(nnc2-c2n[nH]c3c2CCC3)SC1`, the cell count in experiment [1] is 385. The inhibition is 6% (inactive) in experiment [1], -30.7% (inactive) in experiment [3], 14.9% (inactive) in experiment [7] and 15.7% (inactive) in experiment [8]. Besides, in experiment [2], the inhibition of aggregation is -24.6% (inactive). The nuclei count worked out at 100% in experiment [2] and 87.6% in experiment [3]. The fluorescence slope in experiment [4] is -0.521 (inactive). For the same compound, the NADPH fluorescence slope in experiment [5] was -1.7e-07 (inactive). In addition, the slope in experiment [6] was 0.00435 (inactive).

In the case of `COc1ccccc1OCC(=O)Nc1ccc(S(=O)(=O)Nc2nc(C)cc(C)n2)cc1`, in experiment [1], the cell count is 376. Also, the inhibition was 0% (inactive) in experiment [1], -84% (inactive) in experiment [3], 11.5% (inactive) in experiment [7] and 17.1% (inactive) in experiment [8]. In addition, the inhibition of aggregation in experiment [2] is -13.8% (inactive). In addition, the nuclei count in experiment [2] amounted to 102%; in experiment [3], 121%. For the same compound, the fluorescence slope in experiment [4] is -0.335 (inactive). The NADPH fluorescence slope in experiment [5] is -6.1e-05 (inactive). For the same compound, the slope in experiment [6] was 0.00524 (inactive).

For the compound `CCOC(=O)N1CCN(C(=O)COc2cc(=O)n(C)c3ccccc23)CC1`, the cell count in experiment [1] was determined as 341. Moreover, the inhibition in experiment [1] is 1.7% (inactive); in experiment [3] it was 1.7% (inactive); in experiment [7] it was -5.65% (inactive); in experiment [8], -23.1% (inactive). Moreover, in experiment [2], the inhibition of aggregation is -0.1% (inactive). Also, the figures for the nuclei count in experiment [2] and in experiment [3] were 94.2% and 118%, respectively. Further, the fluorescence slope in experiment [4] was -0.565 (inactive). In addition, the NADPH fluorescence slope in experiment [5] is 4.1e-05 (inactive). Also, the slope in experiment [6] was 0.00524 (inactive).

On to `O=C(CC(Cc1ccccc1)C(=O)O)NCCc1ccc2c(c1)OCO2` (centres undefined), for which the cell count in experiment [1] came to 775. In addition, the inhibition in experiment [1] was -6.3% (inactive); in experiment [3] it was -161% (inactive); in experiment [7] it was -2.67% (inactive); in experiment [8], 23.4% (inactive). The inhibition of aggregation in experiment [2] is -0.6% (inactive). Also, the nuclei count in experiment [2] was 107%; in experiment [3] it was 145%. Moreover, the fluorescence slope in experiment [4] is -0.424 (inactive). In addition, the NADPH fluorescence slope in experiment [5] was -3.2e-05 (inactive). In experiment [6], the slope is 0.00395 (inactive).

`O=C1c2ccccc2C(Nc2ccc3nc(-c4cccnc4)[nH]c3c2)N1Cc1ccco1` (centres undefined): in experiment [1], the cell count was 493. Further, the inhibition in experiment [1] was -9.4% (inactive); in experiment [3], -24.3% (inactive); in experiment [7], -7.53% (inactive); in experiment [8] it was -13.9% (inactive). Further, the inhibition of aggregation in experiment [2] is 23.2% (inactive). The nuclei count turned out to be 90% in experiment [2] and 93.2% in experiment [3]. For the same compound, in experiment [4], the fluorescence slope was -0.58 (inactive). In experiment [5], the NADPH fluorescence slope is -3.1e-06 (inactive). In experiment [6], the slope is 0.00653 (inactive).

On to `CCOc1ccccc1OCCn1nnc2ccccc21`, for which, in experiment [1], the cell count is 312. For the same compound, the inhibition was -0.2% (inactive) in experiment [1], -6.1% (inactive) in experiment [3], 1.2% (inactive) in experiment [7] and -3.68% (inactive) in experiment [8]. Also, the inhibition of aggregation in experiment [2] is -1.3% (inactive). The nuclei count in experiment [2] came to 114%; in experiment [3], 109%. Also, the fluorescence slope in experiment [4] was -0.443 (inactive). Also, in experiment [5], the NADPH fluorescence slope was -5.5e-05 (inactive). Further, in experiment [6], the slope is 0.0043 (inactive).

For the compound `O=C(CCNS(=O)(=O)c1ccc(Br)s1)N1CCCCC1`, the cell count in experiment [1] amounted to 380. The inhibition in experiment [1] is 0.3% (inactive); in experiment [3] it was -86.3% (inactive); in experiment [7], -0.525% (inactive); in experiment [8], 7.37% (inactive). Further, the inhibition of aggregation in experiment [2] was -2% (inactive). Further, the nuclei count in experiment [2] was found to be 99.9%; in experiment [3], 106%. The fluorescence slope in experiment [4] is -0.494 (inactive). In addition, the NADPH fluorescence slope in experiment [5] was -3.4e-05 (inactive). In addition, the slope in experiment [6] is 0.00623 (inactive).

Regarding `CN(C)S(=O)(=O)N1CCN(C(=O)N(c2ccccc2)c2ccccc2)CC1`, the cell count in experiment [1] was found to be 352. The inhibition in experiment [1] was -3.3% (inactive); in experiment [3] it was -122% (inactive); in experiment [7], -19.7% (inactive); in experiment [8], -15.1% (inactive). Moreover, the inhibition of aggregation in experiment [2] is 0% (inactive). Moreover, the nuclei count in experiment [2] is 108%; in experiment [3], 117%. Moreover, the fluorescence slope in experiment [4] was -0.366 (inactive). Also, the NADPH fluorescence slope in experiment [5] is -2e-09 (inactive). The slope in experiment [6] was 0.00704 (inactive).
